Laboratory results: PubChem BioAssay AID1851 (National Center for Advancing Translational Sciences (NCATS), 2009)
The campaign covered roughly 16,000 compounds. About 5,800 (36%) were called active. Not shown: some 23% with an inconclusive outcome. The call rests on the fitted dose curve; in most records, active means well fitted curve in the direction sought with a large enough effect; inconclusive means small, poorly fitted or top-dose-only effect, or effect the other way; inactive means no such curve, though single readings can be large or run the other way. This is one part of the list.

Each compound was assayed against Cytochrome P450 2C19 (Homo sapiens) (UniProt P33261) (assay: Cytochrome panel assay with activity outcomes). Details: recombinant CYP, pro-luciferin dealkylation, luminescence, p450-cyp2c19; series mostly up to 57.1 µM; activity, negative = inhibition: at the top concentration.
Protocol: The P450 gene superfamily is involved in the metabolism and clearance of xenobiotics. This assay used various human CYP P450 isozymes to measure the dealkylation of various pro-luciferin substrates to luciferin. The luciferin is then measured by luminescence after the addition of a luciferase detection reagent. Pro-luciferin substrate concentration in the assay was equal to its KM for its CYP P450 isozyme. Inhibitors and some substrates limit the production of luciferin, and decrease measured luminescence.
NCGC Assay Protocol Summary:
1, Reagent, 2 uL, Isozyme and Pro-Luciferin
2, Library compounds, 23 nl, 40 uM to 0.24 nM dilution series
3, Controls, 23 nl, Isozyme specific inhibitor
4, Reagent, 2 uL, NADPH regeneration solution
5, Incubation time, 60 min, Isozyme specific temperature
6, Reagent, 4ul, Detection reagent
7, Incubation time, 20 min, Isozyme specific temperature
8, Detection, 1 sec, ViewLux luminescent read
The luciferase-based P450-GloTM Screening Systems were obtained from Promega (Madison, WI) for CYP 1A2 (V9770), CYP 2C9 (V9790), CYP2 C19 (V9880), CYP 2D6 (V9890), and CYP 3A4 Luciferin-PPXE (V9910) and were adapted for 1,536-well microplates and an automated protocol. The control compounds furafylline for 1A2 (F124), sulfaphenazole for CYP 2C9 (S0758), ketoconazole for CYP 2C19 (K1003), quinidine for 2D6 (Q3625), and ketoconazole for 3A4 (K1003) were purchased from Sigma Aldrich (St. Louis, MO). Recombinant P450 enzymes were obtained from baculovirus constructs expressed in insect cells (BD/Gentest).
Medium-binding white solid Kalypsys plates used. Mixtures kept on ice. 1A2: 10 nM 1A2, 100 uM Luc-ME, 100 mM KPO4; 2C9: 10 nM 2C9, 100 uM Luc-H, 25 mM KPO4; 2C19: 5 nM 2C19, 10 uM Luc-H EGE, 50 mM KPO4; 2D6: 5 nM 2D6, 30 uM Luc-ME EGE, 100 mM KPO4; 3A4: 10 nM, 25 uM Luc-PPXE. All amounts are reflected in their final concentration, working concentration is 2x.
NADPH regeneration solution: 1.3 mM NADP+, 3.3 mM glucose-6-phosphate, 3.3 mM MgCl2, 0.4 U/mL glucose-6-phosphate dehydrogenase for all isozymes, 200 mM KPO4 for 3A4. Mixture prepared at RT but kept on ice during automated run.
RT incubation in auxilliary plate hotel for 1A2, 2D6, and 3A4; 37C for 2C9 and 2C19.
Keywords: P450, CYP1A2, CYP2C19, CYP2C9, CYP2D6, CYP3A4, Luciferase, MLSMR, MLSCN, NIH Roadmap, qHTS, NCGC
On the % scale 0 is the no-effect control and ±100 the full control effect.

Sequence of Cytochrome P450 2C19 (Homo sapiens) (P33261 whole entry, looked up): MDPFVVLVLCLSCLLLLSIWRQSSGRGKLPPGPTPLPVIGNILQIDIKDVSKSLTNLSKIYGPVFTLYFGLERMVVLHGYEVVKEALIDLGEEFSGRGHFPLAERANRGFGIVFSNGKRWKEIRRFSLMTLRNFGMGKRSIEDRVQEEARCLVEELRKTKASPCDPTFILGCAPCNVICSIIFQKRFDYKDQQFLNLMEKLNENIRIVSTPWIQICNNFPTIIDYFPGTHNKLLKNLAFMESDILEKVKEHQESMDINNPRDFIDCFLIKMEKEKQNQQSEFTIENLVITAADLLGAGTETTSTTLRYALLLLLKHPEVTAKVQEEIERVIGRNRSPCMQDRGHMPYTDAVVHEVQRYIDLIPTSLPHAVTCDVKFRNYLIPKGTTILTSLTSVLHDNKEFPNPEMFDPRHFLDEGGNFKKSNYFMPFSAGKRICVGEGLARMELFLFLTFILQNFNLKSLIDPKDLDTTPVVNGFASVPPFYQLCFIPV

SMILES | AC50 | activity, negative = inhibition
CCC(CC)C(=O)Nc1ccc(C)c(O)c1 | 14.1 µM (active) | 
Nc1nc(=O)c2[nH]cnc2n1O |  | -10.6% [at 11.4 µM] (inactive)
COc1cccc(N(C(=O)Cn2nnc(-c3ccc(C)cc3)n2)C(C(=O)NC(C)(C)C)c2c[nH]c3ccccc23)c1 (stereo not given) | 10 µM (active) | 
CN1[C@@H]2CC[C@H]1CC(OC(=O)c1c[nH]c3ccccc13)C2 (stereo not given in full) |  | 22.9% (inactive)
CC(=O)OCCCN1c2ccccc2Nc2nnc(-c3ccccc3)cc21 | 7.08 µM (active) | 
NCCS | inactive | 
CCCc1c(OCCCOc2ccc(OCC(=O)O)cc2)ccc(C(C)=O)c1O |  | -37.6% (inactive)
Nc1nc(SCC(=O)O)[nH]c(=O)c1N |  | 25.5% [at 11.4 µM] (inactive)
COc1ccc(C[C@@H]2C(=O)N[C@H](C)C(=O)N(C)[C@@H]3Cc4ccc(cc4)Oc4cc(ccc4O)C[C@H](C(=O)N[C@@H](C)C(=O)N[C@H](C)C(=O)N2C)N(C)C3=O)cc1 |  | 1.07% [at 11.4 µM] (inactive)
COC(=O)c1ccc(C2C(Oc3ccccc3)C(=O)N2CCc2ccc(OC)c(OC)c2)cc1 (stereo not given) | 1.58 µM (active) | 
O=C(NCC1CCCO1)/C(=C\c1ccco1)NC(=O)c1ccccc1 (stereo not given) |  | 16.1% (inactive)
CCOC(=O)c1cnn(CCOC(=O)C(C)(C)C)c1NC(=O)C(C)(C)C | 14.1 µM (active) | 
CC(C)(C)n1ncc2c(=O)n(CC(=O)NCc3ccccc3Cl)cnc21 | 14.1 µM (active) | 
COC(=O)[C@@H]1CC[C@H](C)[C@@H](c2ccc(C)cc2)N1C(=O)c1ccc(/C=N\OC[C@@H](O)[C@H]2O[C@H]3OC(C)(C)O[C@H]3[C@@H]2O)cc1 | 0.631 µM (active) | 
COc1cccc(-c2[nH]nc3c2C(c2ccc(C)o2)C(C#N)=C(N)O3)c1 (stereo not given) | 1.78 µM (active) | 
Cc1c(CCO)c(=O)n(-c2ccccc2)n1S(=O)(=O)c1c(Cl)cc(Cl)cc1Cl | 2.82 µM (active) | 
COc1cc(-c2nnc(SCC(=O)Nc3ccc4c(c3)OCCO4)o2)cc(OC)c1OC | 11.2 µM (active) | 
O=C(N/N=C/c1cccnc1)c1ccc([N+](=O)[O-])cc1 |  | -8.35% (inactive)
c1cn(-c2ccnc(-c3ccc4c(c3)OCO4)n2)cn1 | 10 µM (active) | 
Cc1cccc(Sc2c([N+](=O)[O-])ncn2C)n1 |  | -22.4% (inactive)
C/C(=N\N=C(c1ccccc1)c1ccccc1)c1cccs1 | 3.55 µM (active) | 
COc1ccccc1-c1cc(Nc2ccc(F)cc2)ncn1 | 7.94 µM (active) | 
Cc1ccc(NC(=O)CN2C(=O)S/C(=C\c3cccn3C)C2=O)cc1 |  | -11.2% (inactive)
CCCC(=O)NCCc1c2n(c3ccc(OC)cc13)Cc1ccccc1-2 | 0.398 µM (active) | 
Cc1ccc(S(=O)(=O)NC(=O)CSc2nc3ccccc3s2)cc1 |  | -26.7% (inactive)

SMILES | AC50 | activity, negative = inhibition
COc1ccc(Nc2ncc3c(n2)CC(c2ccc(C)cc2)CC3=O)cc1 (stereo not given) | 8.91 µM (active) | 
Nc1ccc(C(=O)C[C@H](N)C(=O)O)cc1O |  | -13.9% [at 11.4 µM] (inactive)
C[C@H]1CN(CCO)CCN1c1ccccc1 |  | 34.1% [at 11.4 µM] (inactive)
O=c1c(O)c(-c2ccc(O)c(O)c2)oc2cc(O)cc(O)c12 | inactive | 
CCCN(CCC)C(=S)NC(=O)c1ccc(Cl)cc1Cl | 2.51 µM (active) | 
NC(=O)c1ccc(C2SCC(=O)N2Cc2ccccc2)cc1 (stereo not given) | 10 µM (active) | 
O=C1CC(N2CCN(CCc3ccccn3)CC2)C(=O)N1c1ccc(Cl)cc1 (stereo not given) | 8.91 µM (active) | 
CN(C)c1cc[n+](CC(=O)Nc2cc(C(F)(F)F)ccc2Cl)cc1 |  | -23.1% (inactive)
CC(C)C(=O)NC(=S)Nc1ccccc1C(=O)Nc1ccccc1 | 15.8 µM (active) | 
CC(=O)N1CCC2(CC1)CCN(c1cccc(-c3ccccc3)c1)CC2 |  | -42% (inactive)
O=C(NCCCN1CCc2ccccc2C1)Nc1ccc(Cl)cc1 | 15.8 µM (active) | 
CCn1c(-c2ccccc2Cl)nn(CC(=O)Nc2cc(Cl)ccc2Cl)c1=S | 1.78 µM (active) | 
C[N+](C)(CCCOc1ccccc1)c1ccccc1 | inactive | 
CN(Cc1ccco1)c1ncnc2ccc(-c3cccc(C#N)c3)cc12 | 6.31 µM (active) | 
Cc1ccc(OCCCC(=O)N2CCOCC2)cc1 | 1.41 µM (active) | 
N#Cc1c(-c2ccc(Cl)cc2)nc2n(c1=O)CCCS2 | 7.94 µM (active) | 
Cc1nnc(NS(=O)(=O)c2ccc(N)cc2)s1 |  | 23.1% [at 25.6 µM] (inactive)
COC(=O)c1cccc(NC(=O)CCCOc2ccccc2)c1 | 2.24 µM (active) | 
CCC(C)Nc1c([N+](=O)[O-])cc(C)cc1[N+](=O)[O-] (stereo not given) | 7.94 µM (active) | 
O=C1C(=O)c2ccccc2C(O)=C1C(CCc1ccccc1)C1=C(O)c2ccccc2C(=O)C1=O |  | 21.7% [at 11.4 µM] (inactive)
COc1cc(CNC(=O)CCCC/C=C\C(C)C)ccc1O | 7.94 µM (active) | 
CS(=O)(=O)Nc1cccc(-c2ccc3ncnc(NC4CCNCC4)c3c2)c1 |  | 3.78% (inactive)
COc1ccc(-c2ccc(C(=S)N3CCN(C(C)=O)CC3)o2)cc1 | 15.8 µM (active) | 
O=C(Cn1cccc1C(=O)c1ccccc1)NCc1cccs1 | 2.82 µM (active) | 
COc1ccc2[nH]cc(CCNc3ncncc3-c3cccc(NS(C)(=O)=O)c3)c2c1 | 5.01 µM (active) | 

SMILES | AC50 | activity, negative = inhibition
CCOC(=O)C(C)Sc1ncc(OC)c(Sc2ccc(Cl)cc2)n1 (stereo not given) | 3.55 µM (active) | 
Cc1cc2cc(CNC(=O)CC(C)C)ccc2n1C | 11.2 µM (active) | 
CCCC(=O)Nc1ccc(C(=O)NNC(=S)NC(=O)c2cccs2)cc1 |  | -22.5% (inactive)
Cc1cccc(NC(=O)CSc2nc3ccccc3c3nc(CCc4c(C)n[nH]c4C)nn23)c1 | 7.94 µM (active) | 
CO/N=C(\C)CCN1CCCc2nc(C)c(C)cc21 |  | -7.2% [at 11.4 µM] (inactive)
Cc1cc(C)n2c(SCC(=O)N(C)C3CCS(=O)(=O)C3)nnc2n1 (stereo not given) |  | -14.2% (inactive)
COc1cccc(C2=NOC(C(=O)Nc3cccnc3)C2)c1 (stereo not given) | 10 µM (active) | 
CNC(=S)N1N=C(c2ccc(OC)cc2)CC1c1ccc(N(C)C)cc1 (stereo not given) | 3.16 µM (active) | 
COc1ccccc1N1CCN(CCCCN2C(=O)CCC2=O)CC1 | 10 µM (active) | 
CN(Cc1cc(Br)cc(Br)c1O)Cc1c(O)ccc2ccccc12 | 0.501 µM (active) | 
CCN(CC)c1ccc(NC(=O)c2cnn(CC)c2)cc1 | 28.2 µM (active) | 
C[N+]1(CCOc2ccc([N+](=O)[O-])cc2)CCOCC1 |  | -11.9% (inactive)
CC[C@H](Cc1c(I)cc(I)c(N)c1I)C(=O)O |  | -35.8% [at 25.6 µM] (inactive)
Cc1ccccc1C(=O)NN(C)c1nc2ccccc2nc1C(F)(F)F | 0.355 µM (active) | 
CO[C@H]1COC(=O)CCC[C@@H](C)[C@H](OC)COC(=O)[C@@H](C)NC(=O)C/C=C\[C@@H]1C |  | 31.3% [at 11.4 µM] (inactive)
CC(C)(C)C1CCC(OCC(O)CN2CCN(c3ccccc3)CC2)CC1 (stereo not given) |  | -16.8% (inactive)
Cc1ccccc1-c1cncnc1NC1CCNCC1 |  | 2.18% (inactive)
CCOC(=O)N1CCC(NC(=O)CSCc2cnn(-c3ccccc3)c2-n2cccc2)CC1 | 5.01 µM (active) | 
COc1ccc(CNc2cc(-c3ccccc3Cl)ncn2)c(OC)c1 | 2 µM (active) | 
CCOC(=O)N1CCN(C(=O)C(C)SCc2ccccc2)CC1 (stereo not given) |  | -27.1% (inactive)
COc1ccc(C(=O)NCC(c2ccc(F)cc2)N2CCOCC2)cc1S(=O)(=O)N1CCCC1 (stereo not given) | 6.31 µM (active) | 
O=C(O)/C(=C/c1c(C(=O)O)[nH]c2cc(Cl)cc(Cl)c12)c1ccccc1 |  | -13.2% (inactive)
CN(CC(=O)Nc1cccc2c1CCCC2)S(=O)(=O)c1ccc(Br)cc1 | 5.01 µM (active) | 
CC(C)(C)S(=O)(=O)c1cnc2c(-c3ccc(F)cc3)cnn2c1N | 11.2 µM (active) | 
COC(=O)c1cc(Br)c(=O)n(CCc2ccc(O)cc2)c1 | 3.55 µM (active) | 

SMILES | AC50 | activity, negative = inhibition
COc1ccccc1CN1CCCC2(CCN(S(C)(=O)=O)CC2)C1 |  | 4.75% (inactive)
COc1ccccc1CNc1ncncc1-c1ccccc1Cl | 1.26 µM (active) | 
NC(N)=NC(N)=Nc1ccc(S(N)(=O)=O)cc1 |  | 28.1% [at 11.4 µM] (inactive)
CNC(=O)[C@@H]1O[C@@H](n2cnc3c(NCc4ccc(N)cc4)ncnc32)[C@@H](O)[C@H]1O |  | 20.5% (inactive)
C#C[C@H](N)CCC(=O)O |  | 75.3% (inactive)
Cn1c(-c2sc(=S)n(-c3ccccc3)c2N)nc2ccccc21 | 1.41 µM (active) | 
CC(C)NC(=O)N1CC2(CCN(C(=O)c3ccncc3)CC2)C1 |  | -30.2% (inactive)
O=C(N/N=C\c1cccc(O)c1)c1ccncc1 |  | -1.11% [at 11.4 µM] (inactive)
C[C@H]1CC(C)(C)C[C@@](OCCN2CCCCC2)(c2ccccc2)C1 |  | -2.08% [at 11.4 µM] (inactive)
Cc1ccc2[nH]c3c(c2c1)CN(C(=O)CN1c2ccc(F)cc2CCC1C)CC3 (stereo not given) | 3.55 µM (active) | 
COCc1nnc(NC(=O)c2ccc(S(=O)(=O)N3CCCCCC3)cc2)o1 |  | -18.3% (inactive)
C=CCNC(=O)c1csc(-c2ccccc2)n1 | 10 µM (active) | 
CCCCc1nc(SCC(=O)Nc2ncccn2)n[nH]1 |  | -8.74% (inactive)
O=C(CC1C(=O)N(c2ccc(Cl)cc2)C(=S)N1CCc1ccncc1)Nc1ccc(F)cc1 (stereo not given) | 0.02 µM (active) | 
O=c1c2ccccc2nc2n1C(CSCc1cccc(C(F)(F)F)c1)CS2 (stereo not given) | 0.251 µM (active) | 
CCCn1nc2cc(C(=O)NCCc3ccc(C)cc3)ccc2c1OCC | 25.1 µM (active) | 
Cc1noc(C)c1C(=O)N1CCC2(CCN(C(=O)Nc3ccccc3)CC2)CC1 |  | -16.5% (inactive)
CC(=O)N1CCC2(CCCN(Cc3ccccc3)C2)CC1 |  | -2.53% (inactive)
CCNc1ncc2nc(-c3ccc(Cl)cc3)c(=O)n(-c3ccccc3)c2n1 |  | 1.02% (inactive)
Cc1ncc([N+](=O)[O-])n1CC(C)O (stereo not given) |  | -22.3% (inactive)
O=S(=O)(C[C@H](O)C(Cl)(Cl)Cl)NNc1ccccc1 |  | -25.2% [at 11.4 µM] (inactive)
CCOC(=O)C1CCCN(C(=O)CCCOc2cc(=O)n(C)c3ccccc23)C1 (stereo not given) | 6.31 µM (active) | 
Cc1ccc(CSc2nnc(C(F)(F)F)n2Cc2ccc(F)cc2)cc1 | 2.82 µM (active) | 
COc1ccccc1-c1cc(N(C)Cc2ccco2)ncn1 | 3.98 µM (active) | 
CCCCC(=O)Nc1ccc(C(=O)NNC(=O)CCc2ccccc2)cc1 |  | -4.99% (inactive)
